Test [1] deals with Wnt5a (protein binding on small-molecule microarray). Put plainly: small molecules binding Wnt5a protein – biophysical, small-molecule microarray, 635/667 nm fluorescence, primary screen (AID 1142).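 Also: fluorescence read at 667 nm with signal to noise per printed feature.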 Conditions: 635 nm fluorescence, higher = more signal.
Test [2] in a line: ATP-based viability of Huh7 replicon cells – cell-based, CellTiter-Glo luminescence, basal, 48 h, cytotoxicity control for HCV replication inhibitor project, primary screen (AID 1143).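 Also: Huh7 hepatoma cells carrying a hepatitis C replication reporter with no stimulus; test concentration not given here.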 The conditions noted are these: higher = more signal, called active from +8 up or from −8 down.
A short description of test [3]: Pseudomonas biofilm growth suppression – PAO1 strain, BacTiter-Glo luminescence, LB-PBS, primary screen (AID 1144). The conditions noted are these: P. aeruginosa PAO1 biofilm, 12 h, higher = more signal.
Test [4] is described as follows: basal CRE-LacZ reporter activity in PC12 – cell-based, unstimulated, primary screen (AID 1145). Conditions: no forskolin, luminescence, 4.5 h, higher = more signal, called active from +8 up or from −8 down.
Test [5] in a line: forskolin-driven CRE-LacZ activity in PC12 – cell-based, CRE-LacZ reporter, forskolin-stimulated, primary screen (AID 1146).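 Also: PC12 cells with 6xCRE LacZ reporter stimulated by forskolin 10 µM; beta-galactosidase reporter signal reflecting CREB driven transcription.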 The conditions noted are these: luminescence, 4.5 h, higher = more signal, called active from +8 up or from −8 down.
Test [6] deals with Streptavidin (Streptomyces avidinii) (UniProt P22629). Put plainly: compounds binding control protein streptavidin – biophysical, small-molecule microarray, 635/667 nm fluorescence, artefact control for SMM compound annotation, primary screen (AID 1147).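 Also: signal reflects streptavidin binding to arrayed compounds as a control protein.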 Conditions: higher = more signal.
The nature of test [7]: probe aInhba binding on compound microarray – biochemical, small-molecule microarray, 635/667 nm fluorescence, primary screen (AID 1148).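 Also: score merges 667nm spot fluorescence with signal-to-noise for antibody binding to printed compounds.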 The conditions noted are these: higher = more signal.
For test [8], the target named is Torsin-1A (Homo sapiens) (UniProt O14656). Briefly: TOR1A wild-type binding on microarray – cell lysate, small-molecule microarray, lysate, 635/667 nm, primary screen (AID 1149). The conditions noted are these: COS7 hTOR1A-WT lysate, 635 nm fluorescence, higher = more signal.
Test [9] shares this target. Put plainly: torsin A mutant lysate binding on microarrays – cell lysate, small-molecule microarray, COS7 lysate, 635/667 nm fluorescence, primary screen (AID 1150).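 Also: score pools 667 nm emission and signal to noise measuring lysate protein binding.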 The conditions noted are these: COS7 hTOR1A mutant lysate, 635 nm fluorescence, higher = more signal.
Test [10] concerns Sonic hedgehog protein (Shh). Briefly: Sonic hedgehog microarray binding compounds – biochemical, small-molecule microarray, 635/667 nm fluorescence, primary screen (AID 1151).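 Also: Shh protein binding to compounds spotted on small-molecule microarray slides; score combines spot fluorescence intensity with signal-to-noise across triplicate slides.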 The conditions noted are these: 635 nm fluorescence, higher = more signal.
A short description of test [11]: optical density shifts of acrAB sulA E. coli – strain DRC41, OD650, 48 h, E. coli filamentation inducer project, primary screen (AID 1152).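 Also: E. coli MC1000 strain DRC41 lacking acrAB efflux pump and sulA.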 Conditions: higher = more signal, called active from +8 up or from −8 down.
Test [12] can be described thus: probe aLefty1 binding on compound microarray – biochemical, small-molecule microarray, 635/667 nm fluorescence, primary screen (AID 1153).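 Also: score merges spot fluorescence with signal-to-noise ratio from the scanned slide images.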 The conditions noted are these: higher = more signal.
Test [13] can be described thus: plasmodial surface anion channel blockers, osmotic lysis – cell-based, P. falciparum Indochina, OD700, 1 h, primary screen (AID 1154). Conditions: P. falciparum Indochina infected RBC osmotic lysis, higher = more signal, called active from +8 up or from −8 down.
A short description of test [14]: plasmodial surface anion channel blockers, osmotic lysis – cell-based, P. falciparum Indochina, OD700, 2 h, primary screen (AID 1155).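 Also: lysis reports solute entry through the parasite surface anion channel PSAC.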 Conditions: P. falciparum Indochina infected erythrocytes, higher = more signal, called active from +8 up or from −8 down.
Test [15] can be described thus: changes in parasitized red cell lysis, either direction – P. falciparum Indochina, OD700, 3 h, PSAC antagonist project, primary screen (AID 1156). Conditions: P. falciparum-infected erythrocytes, osmotic lysis, higher = more signal, called active from +8 up or from −8 down.
A short description of test [16]: plasmodial surface anion channel blockers, osmotic lysis – cell-based, P. falciparum Indochina, OD700, 18 h, primary screen (AID 1157). The conditions noted are these: P. falciparum Indochina infected erythrocytes, osmotic lysis OD700, 18 h; higher = more signal, called active from +8 up or from −8 down.
The nature of test [17]: S6 kinase pathway phospho-S6 level changes – cell-based, A549, cytoblot, luminescence, serum-stimulated, primary screen (AID 1158).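 Also: serum-stimulated A549 lung adenocarcinoma cells; signal is phosphorylated S6 detected by cytoblot immunostaining with HRP secondary.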 Conditions: 5 h, higher = more signal.
Test [18] has as its target NADPH oxidase 2 (Homo sapiens) (UniProt P04839). Put plainly: compounds shifting NOX2 Amplex Red fluorescence – cell-based, HEK293-NOX2, PMA-stimulated, NOX inhibitor project, primary screen (AID 1159). Also: test concentration not given here. Conditions: 45 min, higher = more signal, called active from +8 up or from −8 down.
For test [19], the target named is NADPH oxidase 4 (Homo sapiens) (UniProt Q9NPH5). Briefly: compounds shifting NOX4 Amplex Red fluorescence – cell-based, HEK293-NOX4, tetracycline-induced, NOX inhibitor project, primary screen (AID 1160). The conditions noted are these: HEK293-NOX4, Amplex Red H2O2 fluorescence, 45 min; higher = more signal, called active from +8 up or from −8 down.
Test [20] deals with NADPH oxidase 5 (Homo sapiens) (UniProt Q96PH1). Briefly: compounds shifting NOX5 Amplex Red fluorescence – cell-based, HEK293-NOX5, NOX inhibitor project, primary screen (AID 1161). The conditions noted are these: HEK293-NOX5, ionomycin, 45 min, higher = more signal.

SMILES strings stand for the structures. Calls of active or inactive are those of the source. Unless noted, no rule for the calls is given here.

NADPH oxidase 4 (Homo sapiens), sequence (Q9NPH5 whole entry, looked up): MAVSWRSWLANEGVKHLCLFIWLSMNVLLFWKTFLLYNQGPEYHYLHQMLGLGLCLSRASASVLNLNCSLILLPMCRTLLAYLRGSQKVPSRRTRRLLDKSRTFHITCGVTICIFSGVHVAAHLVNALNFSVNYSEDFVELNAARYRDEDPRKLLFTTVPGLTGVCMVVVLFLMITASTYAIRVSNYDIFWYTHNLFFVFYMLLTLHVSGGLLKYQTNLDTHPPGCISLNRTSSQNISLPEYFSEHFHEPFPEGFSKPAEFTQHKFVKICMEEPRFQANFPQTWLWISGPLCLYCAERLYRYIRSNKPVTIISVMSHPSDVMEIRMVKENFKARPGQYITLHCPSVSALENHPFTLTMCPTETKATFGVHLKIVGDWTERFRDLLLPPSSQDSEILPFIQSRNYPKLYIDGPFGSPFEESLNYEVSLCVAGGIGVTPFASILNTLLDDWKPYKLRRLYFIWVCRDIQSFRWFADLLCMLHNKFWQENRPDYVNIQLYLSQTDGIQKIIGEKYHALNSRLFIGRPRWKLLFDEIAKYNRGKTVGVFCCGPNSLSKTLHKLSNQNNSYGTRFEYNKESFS
NADPH oxidase 2 (Homo sapiens), sequence (P04839 whole entry, looked up): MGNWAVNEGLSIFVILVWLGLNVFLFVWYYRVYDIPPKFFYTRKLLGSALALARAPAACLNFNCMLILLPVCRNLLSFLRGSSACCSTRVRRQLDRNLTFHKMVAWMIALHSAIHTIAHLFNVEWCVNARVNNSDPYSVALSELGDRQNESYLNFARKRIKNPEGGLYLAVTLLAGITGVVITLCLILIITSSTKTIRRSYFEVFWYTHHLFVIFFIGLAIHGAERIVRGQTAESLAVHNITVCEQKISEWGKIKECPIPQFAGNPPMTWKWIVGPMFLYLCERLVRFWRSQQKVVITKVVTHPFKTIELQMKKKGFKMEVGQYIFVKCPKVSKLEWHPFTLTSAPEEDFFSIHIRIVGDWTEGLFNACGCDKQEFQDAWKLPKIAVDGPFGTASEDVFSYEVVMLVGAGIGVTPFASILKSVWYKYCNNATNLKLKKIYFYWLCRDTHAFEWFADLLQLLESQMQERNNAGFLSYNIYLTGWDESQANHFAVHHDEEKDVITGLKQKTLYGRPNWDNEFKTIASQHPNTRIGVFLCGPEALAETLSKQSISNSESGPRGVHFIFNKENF
Streptavidin (Streptomyces avidinii), sequence (P22629 whole entry, looked up): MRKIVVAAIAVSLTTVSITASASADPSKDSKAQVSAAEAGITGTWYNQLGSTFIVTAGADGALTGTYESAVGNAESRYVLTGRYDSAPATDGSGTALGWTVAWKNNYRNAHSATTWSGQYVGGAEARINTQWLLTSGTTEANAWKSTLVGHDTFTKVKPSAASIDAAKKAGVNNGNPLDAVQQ
NADPH oxidase 5 (Homo sapiens), sequence (Q96PH1 whole entry, looked up): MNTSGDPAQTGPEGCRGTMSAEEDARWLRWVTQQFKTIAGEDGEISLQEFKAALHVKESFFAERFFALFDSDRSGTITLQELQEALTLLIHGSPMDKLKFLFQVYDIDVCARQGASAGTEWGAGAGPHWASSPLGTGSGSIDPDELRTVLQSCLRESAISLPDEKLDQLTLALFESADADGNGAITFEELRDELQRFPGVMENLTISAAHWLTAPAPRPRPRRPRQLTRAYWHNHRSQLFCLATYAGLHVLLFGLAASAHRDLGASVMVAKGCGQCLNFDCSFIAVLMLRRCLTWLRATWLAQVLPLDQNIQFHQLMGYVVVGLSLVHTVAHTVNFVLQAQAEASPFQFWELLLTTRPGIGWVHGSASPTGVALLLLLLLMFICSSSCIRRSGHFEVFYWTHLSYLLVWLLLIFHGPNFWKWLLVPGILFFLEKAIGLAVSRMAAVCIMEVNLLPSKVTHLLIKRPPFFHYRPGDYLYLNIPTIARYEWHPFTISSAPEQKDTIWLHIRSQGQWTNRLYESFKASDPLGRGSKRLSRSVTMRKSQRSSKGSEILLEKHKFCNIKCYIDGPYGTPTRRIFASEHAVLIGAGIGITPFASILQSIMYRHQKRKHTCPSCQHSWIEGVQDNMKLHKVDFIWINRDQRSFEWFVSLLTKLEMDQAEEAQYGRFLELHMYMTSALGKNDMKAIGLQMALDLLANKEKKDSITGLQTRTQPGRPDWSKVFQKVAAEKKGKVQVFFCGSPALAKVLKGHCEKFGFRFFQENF
Torsin-1A (Homo sapiens), sequence (O14656 whole entry, looked up): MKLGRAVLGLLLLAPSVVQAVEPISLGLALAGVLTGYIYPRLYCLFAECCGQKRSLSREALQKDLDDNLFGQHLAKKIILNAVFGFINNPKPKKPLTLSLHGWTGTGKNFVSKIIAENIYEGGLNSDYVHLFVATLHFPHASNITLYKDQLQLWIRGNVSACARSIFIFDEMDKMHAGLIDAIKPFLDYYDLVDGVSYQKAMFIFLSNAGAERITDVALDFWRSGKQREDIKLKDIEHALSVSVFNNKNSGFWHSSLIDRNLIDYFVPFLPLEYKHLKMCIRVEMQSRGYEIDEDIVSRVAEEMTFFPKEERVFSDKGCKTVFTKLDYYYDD

As for `CC(=O)OC[C@H]1O[C@@H](ON=C(C)CCN2CCc3nc(-c4ccccc4)c(-c4ccccc4)cc3C2)[C@H](OC(C)=O)[C@@H](OC(C)=O)[C@@H]1OC(C)=O`, the composite z-score was found to be 0.344 in [1]; 0.65 in test [6]; 0.134 in test [7]; 0.054 in [8]; 0.257 in [9]; 1.12 in test [10]. The same compound registered a composite z-score in [12] of 0.0355. Further, the z-score in test [2] was -0.228 (inactive); in [3] it was 0.305 (inactive); in test [4], 1.41 (inactive); in test [5], 0.0789 (inactive); in [11], -1.59 (inactive); in [13], 1.12 (inactive). In addition, the z-score in test [14] was 0.327 (inactive); in test [15] it was 0.993 (inactive); in test [16], 0.465 (inactive); in test [17] it was -0.225; in [18], -1.13 (inactive); in test [19] it was 0.55 (inactive). Moreover, the z-score in test [20] was -3.13.

In the case of `Cc1ccc(F)cc1S(=O)(=O)N[C@@H]1CCN(Cc2ccc(CC(C)C)cc2)C1`, the composite z-score in [1] was -0.524; in test [6], -0.758; in test [7] it was -0.231; in test [8], 0.492; in [9], -0.859; in [10] it was 0.15. The compound also came in with a composite z-score in [12] of -0.146. The z-score in [2] was -4.94 (inactive); in [3], -0.158 (inactive); in test [4] it was -0.683 (inactive); in test [5] it was 0.673 (inactive); in test [11], -19.2 (active); in [13], 2.71 (inactive). The z-score was 0.63 (inactive) in test [14]; 0.233 (inactive) in test [15]; 0.916 (inactive) in test [16]; -0.647 in test [17]; -0.0569 (inactive) in [18]; -1.44 (inactive) in test [19]. The z-score in test [20] is -4.02.

For the compound `C[C@@H](c1ccccc1)N1C(=O)[C@H]2[C@H]3[C@H](O)[C@H](O)CC(=NNC(=O)OCc4ccccc4)[C@H]3CC[C@H]2C1=O`, the composite z-score was 0.15 in test [1]; 0.0456 in test [6]; -0.317 in test [7]; -0.184 in test [8]; -0.289 in test [9]; -0.108 in test [10]. The compound also showed a composite z-score in [12] of 0.107. Moreover, the z-score in [2] was -0.0242 (inactive); in test [3], 0.158 (inactive); in test [4], 0.423 (inactive); in test [5] it was -0.0874 (inactive); in [11], 0.645 (inactive); in test [13], 3.27 (inactive). Also, the z-score is 1.03 (inactive) in [14]; 0.0197 (inactive) in test [15]; 0.0072 (inactive) in [16]; 0.296 in test [17]; 0.982 (inactive) in test [18]; 1.08 (inactive) in [19]. For the same compound, the z-score in [20] turned out to be 0.412.

As to `CC(C)N1CC=CC23O[C@@H]4C=CCCOC(=O)C4[C@H]2C(=O)N(CCCCCCO)[C@@H]3C1=O` (stereo not given in full), the composite z-score in test [1] was -0.952; in [6] it was -0.717; in test [7], -0.003; in test [8] it was -1.12; in test [9], -1.57; in [10] it was 0.011. In test [12], this compound displayed a composite z-score of -0.007. The z-score is 0.471 (inactive) in [2]; -0.454 (inactive) in [3]; -0.488 (inactive) in test [4]; -0.905 (inactive) in [5]; 0.383 (inactive) in test [11]; 0.156 (inactive) in [13]. The z-score was 0.405 (inactive) in test [14]; 0.799 (inactive) in test [15]; 0.647 (inactive) in [16]; 0.342 in [17]; 0.584 (inactive) in test [18]; -0.185 (inactive) in test [19]. The z-score in [20] was 1.52.

With `O=C1[C@H]2[C@H]3[C@H](O)[C@H](O)CC(=NOCc4ccccc4)[C@@H]3CC[C@H]2C(=O)N1C1CCCCC1`, the composite z-score in test [1] was 0.0062; in [6], -0.0498; in [7], -0.533; in test [8], -0.0289; in test [9], -0.47; in [10] it was -0.317. This compound also yielded a composite z-score in test [12] of 0.056. For the same compound, the z-score in test [2] was -0.48 (inactive); in [3] it was 0.774 (inactive); in test [4], 0.519 (inactive); in test [5], 0.182 (inactive); in test [11] it was -0.501 (inactive); in test [13] it was 2.79 (inactive). The z-score is 0.322 (inactive) in test [14]; 0.28 (inactive) in test [15]; 0.352 (inactive) in test [16]; -0.206 in test [17]; 1.56 (inactive) in test [18]; 0.568 (inactive) in test [19]. The z-score in test [20] is -0.818.

For the origin of these results see PubChem BioAssay.
